Compound activity deposited in PubChem by several laboratories.
The list is not random: actives were taken first. Their share in the collection is about 7.2%.
AHR act: activates the human aryl hydrocarbon receptor. AID 2796. activation, % at 5 µM. hit rate 2.5% among 320,000. AHR-responsive luciferase reporter cells, luminescence. P35869; in the data active = activation above about 47%;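 note: 0% = vehicle wells and 100% = reference agonist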
Target sequence (P35869 whole entry, looked up): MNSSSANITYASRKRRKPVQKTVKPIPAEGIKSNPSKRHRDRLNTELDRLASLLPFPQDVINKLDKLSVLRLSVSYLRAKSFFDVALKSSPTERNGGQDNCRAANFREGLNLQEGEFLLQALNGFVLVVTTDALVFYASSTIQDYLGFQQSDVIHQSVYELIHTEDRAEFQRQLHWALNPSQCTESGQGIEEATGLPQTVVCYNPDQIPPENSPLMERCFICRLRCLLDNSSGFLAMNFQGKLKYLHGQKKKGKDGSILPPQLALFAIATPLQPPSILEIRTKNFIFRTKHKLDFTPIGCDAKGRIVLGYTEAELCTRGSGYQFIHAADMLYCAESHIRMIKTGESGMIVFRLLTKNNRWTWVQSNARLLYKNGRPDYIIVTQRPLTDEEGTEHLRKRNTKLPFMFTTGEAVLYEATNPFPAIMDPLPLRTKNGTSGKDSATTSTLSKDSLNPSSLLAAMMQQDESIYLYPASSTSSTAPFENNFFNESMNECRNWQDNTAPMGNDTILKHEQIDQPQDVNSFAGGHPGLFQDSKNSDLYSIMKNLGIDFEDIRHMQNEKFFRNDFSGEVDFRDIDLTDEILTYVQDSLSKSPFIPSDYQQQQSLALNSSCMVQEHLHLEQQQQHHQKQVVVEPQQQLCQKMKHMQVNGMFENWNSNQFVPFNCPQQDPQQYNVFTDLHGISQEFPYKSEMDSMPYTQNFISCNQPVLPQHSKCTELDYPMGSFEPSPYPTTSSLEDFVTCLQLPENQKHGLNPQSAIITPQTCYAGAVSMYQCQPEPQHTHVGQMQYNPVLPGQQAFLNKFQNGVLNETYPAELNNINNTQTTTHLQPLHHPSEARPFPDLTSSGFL
Bfl-1 A1 inh: inhibitors of the anti-apoptotic protein A1, read as caspase activation. MEF A1-2A-BIM cells, Caspase-Glo 3/7 luminescence, 3 h; percent of clofoctol response, vehicle zero. caspase activation, % (test concentration not listed). hit rate 0.066% among 330,000;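 active = over half of replicate activation scores above 10%, or exactly half above 10 with the replicate mean above 10; inconclusive = replicate mean below 10 yet half the replicates above 10; inactive = over half of replicates below 10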
ALR H2O2 inh: blocks human ALR sulfhydryl oxidase activity; P55789; purified ALR, DTT oxidation, H2O2 HRP-luminol luminescence; inhibition, % (no concentration beside the values); hit rate 3.8% among 290,000; AID 485317;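 active = mean replicate inhibition above about 79%, with every replicate also reaching it, limit read from the data; inconclusive = only one of the two criteria met; inactive = mean below limit and not every replicate reaching it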
VLA-4 inh: inhibition in a human VLA-4 binding assay; VLA-4 expressing cells, ligand binding flow cytometry; inhibition, % (about 7 µM as worked out from the volumes in the protocol); hit rate 0.2% among 330,000; P13612; AID 2557; in the data active = inhibition above about 50%
SUMO Mot1 rescue: SUMOylation pathway inhibition by Mot1-301 growth rescue | hit rate 1% among 320,000 | AID 2716 | S. cerevisiae Mot1-301 growth rescue, ATP luminescence, 38.5C; percent above DMSO median, 100 means doubled | growth rescue, % at 18.8 µM;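 active = every valid replicate shows activation above 250% relative to neutral control wells; inactive = the rest, any valid replicate at or below 250%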;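 note: OY570 slx delta 5 strain wells were the positive control but not used for scaling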
Efflux pump mplx: blocks antifungal efflux pumps in multiplex yeast assay; S. cerevisiae Candida pump triplex, Nile Red efflux; inhibition, % at 10 µM; hit rate 0.44% among 330,000;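 active = plate passing quality check with inhibition over a set limit, or well fluorescence over plate mean plus 4 SD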;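 note: Nile Red retained in pooled yeast measured as flow cytometry median fluorescence; 0% = buffer negative control and 100% = Enniatin B positive control; higher means more Nile Red kept so more efflux inhibition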
* marks the source's active call; other numbers are inactive results; ? = inconclusive; nt = no result shown; + = active, no number.

SMILES | AHR act | Bfl-1 A1 inh | ALR H2O2 inh | VLA-4 inh | SUMO Mot1 rescue | Efflux pump mplx
CC(C)OCCCN1CN(S(=O)(=O)c2cccs2)c2nc3ccccc3nc21 | -4.2 | 1.2 | 0.7 | 8.7 | -15.9 | -0.3
O=C(O)/C(=C\c1ccc(Cl)cc1)c1ccc(S(=O)(=O)N2CCCC2)s1 | -0.8 | 0.9 | 97.6* | -11.3 | -1.4 | 0.1
Oc1ccc(/C=C/c2cnccn2)cc1 | 2.0 | -2.7 | 82.6* | -0.9 | 0.8 | -0.1
Cc1ccc(O)c(NC(=O)C2=CC(c3cccs3)=NS(=O)(=O)N2C)c1 | 52.0* | nt | -13.7 | -11.9 | -2.6 | 0.0
CN(C)S(=O)(=O)c1cccc(NC(=S)Nc2ccc(Cl)cc2Cl)c1 | -1.6 | 0.0 | 98.6* | 27.2 | -24.4 | 0.0
COc1cc(/C=N/Nc2ccccc2)ccc1O | 13.8 | -1.2 | 99.4* | 3.5 | 30.4 | -0.2
Cc1ccc(NCN2C(=O)C3C4CCC(C4)C3C2=O)cc1 (stereo not given) | 0.9 | 0.6 | 14.0 | 31.8 | -16.2 | -0.1
NC(=O)C1(N2CCCCC2)CCN(C(=O)CSc2nc3ccccc3s2)CC1 | 14.4 | -0.4 | nt | 12.3 | -3.8 | -0.1
O=C(O)/C=C\C(=O)Nc1ccccc1N1CCN(c2ccccc2)CC1 | 1.7 | -0.2 | 98.1* | -9.3 | 208.0 | 0.1
COC(=O)c1ccccc1NC1=C/C(=N\S(=O)(=O)c2cccs2)c2ccccc2C1=O | 87.7* | -6.8 | -21.6 | 8.5 | -12.7 | 0.0
CCC(C)Nc1cc(C)nc2ncnn12 (stereo not given) | -0.8 | -0.4 | -3.1 | 6.4 | + | -0.1
Oc1c(Br)cc(Br)cc1CNc1cccc2cccnc12 | 44.8 | -0.8 | -103.7 | -1.3 | 1.8 | 0.6
O=C(CSc1n[nH]c(=O)n1C1CC1)NCc1ccccc1Cl | 0.4 | 0.6 | 0.7 | 22.2 | 12.3 | -0.3
Cc1ccc2nc(SCn3nnc4ccccc4c3=O)[nH]c2c1 | 74.8* | -3.7 | -1.1 | 8.2 | -6.9 | 0.0
CCC1c2ccc(C)n2CCN1C(=O)Nc1ccccc1OC (stereo not given) | 48.0* | -0.3 | 28.1 | 6.8 | -1.7 | 0.3
COc1ccccc1N=C1NC(=O)/C(=C/c2ccc(N(C)C)cc2)S1 | 65.4* | -2.0 | 4.9 | -67.3 | 41.6 | 0.2
O=C(c1ccc(F)cc1)N1CCN(c2ccc([N+](=O)[O-])cc2-n2cccc2)CC1 | -0.1 | 0.8 | -9.5 | -4.0 | 0.4 | 0.1
COc1ccc(C)cc1Nc1n[n+](-c2ccccc2)c(-c2ccc(C(=O)O)cc2)s1 | 48.2* | -3.0 | -1.0 | 3.9 | -6.2 | 0.0
Cc1ccc(-c2nc(C#N)c(NCCc3ccccn3)o2)cc1 | 72.9* | -2.1 | -1.5 | 7.2 | nt | -0.1
Cc1ccc(F)cc1NC(=O)CSCc1nc2sc(C)c(C)c2c(=O)[nH]1 | 12.7 | 0.5 | 97.2* | -0.6 | -2.1 | -0.2
CCCC(=O)Nc1nc2ccc(S(N)(=O)=O)cc2s1 | -1.0 | 0.7 | 98.8* | 0.5 | -3.7 | 0.4
Cc1ccc2cccc(OCC(=O)Nc3ccc(N4CCOCC4)cc3)c2n1 | 36.1 | 0.1 | 17.5 | -6.4 | -2.1 | -0.1
O=C(Nc1ccc(Cl)cn1)C1CCCN1S(=O)(=O)c1ccccc1 (stereo not given) | 3.4 | 1.1 | -1.7 | 0.0 | 1.3 | 0.0
O=[N+]([O-])c1ccccc1Sc1nccn1Cc1ccccc1 | 1.1 | -0.1 | -3.7 | 2.7 | 25.7 | 0.1
CN(C)S(=O)(=O)c1cccc(NC(=S)Nc2cc(Cl)cc(Cl)c2)c1 | 4.2 | 1.0 | nt | -3.1 | -11.6 | -0.1
SMILES | AHR act | Bfl-1 A1 inh | ALR H2O2 inh | VLA-4 inh | SUMO Mot1 rescue | Efflux pump mplx
O=C(NC1CC1)c1cccc(NC(=O)c2cnn(-c3ccccc3)n2)c1 | 59.4* | -1.4 | 6.4 | 3.0 | -0.1 | -0.2
CCN(CC)CCNC(=O)c1ccc(NC(=O)c2cc(S(=O)(=O)N3CCCCC3)ccc2C)cc1 | -2.2 | 0.2 | nt | 4.0 | -5.4 | -0.1
COc1ccc(-c2csc(Nc3ccccc3)n2)cc1 | 5.8 | -5.9 | -11.0 | 0.0 | 193.6 | -0.1
CCc1nnc(NS(=O)(=O)c2ccc(NC(=O)/C=C/c3ccc(F)cc3)cc2)s1 | 1.6 | 0.1 | 98.0* | 12.2 | 10.2 | 0.1
Cc1ccc(CN2CCSc3ccc(C(=O)NCCCN4CCOCC4)cc32)cc1 | -0.9 | ? | 98.4* | 8.2 | 22.1 | 0.0
O=C(Nc1nnc(S(=O)(=O)N2CCOCC2)s1)c1ccc(Cl)cc1 | 0.3 | -0.1 | -1.7 | -4.2 | 18.3 | 0.2
CCC(C)N(C(=O)COC(=O)CSc1ccc(C)c(C)c1)C1CCS(=O)(=O)C1 (stereo not given) | -1.1 | -0.2 | -11.6 | 10.0 | -0.4 | 0.1
